Source: the supplement of paper PMC8975748
Where a name gives a salt, the structure may show the parent alone.

test system: Saccharomyces cerevisiae BY4741 SeMeCo community; assay: z-score of subpopulation abundance vs DMSO median, subpopulation auxotrophic for H; higher = larger share of this subpopulation than in DMSO controls; conditions: 10 µM; 24 h; SM minimal medium; subpopulation (auxotrophy): H
Protocol: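 Fluorescent four-plasmid SeMeCo (self-establishing metabolically cooperating S. cerevisiae BY4741 community; plasmids pH-mRuby2, pL-mWasabi, pU-eCFP, pM-TagRFP657) was grown 24 h in minimal SM medium with each Selleck FDA-approved drug at 10 µM in 384-well plates. Cells were fixed and imaged by high-content confocal microscopy. For each auxotrophic subpopulation (and the prototroph), a z-score gives the deviation from the DMSO vehicle-control population median.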

SMILES | z-score of subpopulation abundance
C=C[C@]1(C)C[C@@H](OC(=O)CSC(C)(C)CNC(=O)[C@H](N)C(C)C)[C@]2(C)[C@H](C)CC[C@]3(CCC(=O)[C@H]32)[C@@H](C)[C@@H]1O [Valnemulin HCl] | 0.85
C#C[C@]1(O)CC[C@H]2[C@@H]3CCC4=CCCC[C@@H]4[C@H]3C(=C)C[C@@]21CC [Desogestrel] | 0.78
CC[C@H](C)C(=O)O[C@H]1C[C@H](O)C=C2C=C[C@H](C)[C@H](CC[C@@H](O)C[C@@H](O)CC(=O)O)[C@H]21 [Pravastatin sodium] | 0.31
OCCN1CCN(CC/C=C2/c3ccccc3Sc3ccc(C(F)(F)F)cc32)CC1 [Flupenthixol dihydrochloride] | 0.73
CCOc1ccc(NC(C)=O)cc1 [Phenacetin] | 0.23
CCOc1ccc2ccccc2c1C(=O)N[C@@H]1C(=O)N2[C@@H]1SC(C)(C)[C@@H]2C(=O)O [Nafcillin Sodium] | -0.47
Cc1onc(-c2c(Cl)cccc2Cl)c1C(=O)N[C@@H]1C(=O)N2[C@@H]1SC(C)(C)[C@@H]2C(=O)O [Dicloxacillin Sodium] | 0.19
CCCN1C[C@H](C)[C@@H](O)[C@](C)(O)[C@@H](CC)OC(=O)[C@H](C)[C@@H](O[C@H]2C[C@@](C)(OC)[C@@H](O)[C@H](C)O2)[C@H](C)[C@@H](O[C@@H]2O[C@H](C)C[C@H](N(C)C)[C@H]2O)[C@](C)(O)C[C@H]1C [Gamithromycin] | 2.25
CC(C)(C)C(=O)C(Oc1ccc(Cl)cc1)n1ccnc1 (stereo not given) [Climbazole] | 2.84
C[N+]1(C)CCC(=C(c2ccccc2)c2ccccc2)CC1 [Diphemanil Methylsulfate] | -0.27
Cc1nc2n(c(=O)c1CCN1CCC(c3noc4cc(F)ccc34)CC1)CCCC2 [Risperidone] | 0.92
O=c1n(CCCN2CCN(c3cccc(Cl)c3)CC2)nc2ccccn12 [Trazodone HCl] | -0.86
Nc1c(Br)cc(Br)cc1CN[C@H]1CC[C@H](O)CC1 [Ambroxol HCl] | -0.09
COC(=O)C1=C(C)NC(C)=C(C(=O)OC)C1c1ccccc1[N+](=O)[O-] [Nifedipine] | 0.64
CO/N=C(\C(=O)N[C@@H]1C(=O)N2C(C(=O)O)=C(CSC(=O)c3ccco3)CS[C@H]12)c1csc(N)n1 [Ceftiofur HCl] | -0.05
OC(Cn1cncn1)(Cn1cncn1)c1ccc(F)cc1F [Fluconazole] | -2.16
COc1cc(NC(C)CCCN)c2ncccc2c1 (stereo not given) [Primaquine Diphosphate] | 0.32
CCC(=O)Oc1ccc2c(c1)CCC1C2CCC2(C)C(OC(=O)CC)CCC12 (stereo not drawn) [Estradiol dipropionate(17-Beta-Estradiol-3,17-Dipropionate)] | -1.21
N=C(N)NS(=O)(=O)c1ccc(N)cc1 [Sulfaguanidine] | -0.42
NC[C@H]1O[C@H](O[C@H]2[C@H](O[C@@H]3O[C@H](CO)[C@@H](O)[C@H]3O)[C@@H](O)[C@H](N)C[C@@H]2N)[C@H](N)[C@@H](O)[C@@H]1O [Ribostamycin Sulfate] | -0.21

SMILES | z-score of subpopulation abundance
CC(C(=O)O)c1ccc2c(c1)[nH]c1ccc(Cl)cc12 (stereo not given) [Carprofen] | 3.31
CCN(CC)C(=O)C1(c2ccccc2)CC1CN (stereo not given) [Milnacipran HCl] | -1.04
CN1C(C(=O)Nc2ccccn2)=C(O)c2sc(Cl)cc2S1(=O)=O [Lornoxicam] | -0.26
CC(C)C(=O)c1c(C(C)C)nn2ccccc12 [Ibudilast] | -1.02
COc1cc2c(cc1OC)C(=O)C(CC1CCN(Cc3ccccc3)CC1)C2 (stereo not given) [Donepezil] | -0.21
Clc1ccc(CCC(Cn2ccnc2)Sc2c(Cl)cccc2Cl)cc1 (stereo not given) [Butoconazole nitrate] | 30.8
CO/N=C(\C(=O)N[C@@H]1C(=O)N2C(C(=O)O)=C(COC(C)=O)CS[C@H]12)c1csc(N)n1 [Cefotaxime sodium] | -0.66
OCCN1CCN(CCCN2c3ccccc3Sc3ccc(C(F)(F)F)cc32)CC1 [Fluphenazine dihydrochloride] | 1.1
CC[C@H](C)[C@H](N)C1=N[C@H](C(=O)N[C@@H](CC(C)C)C(=O)N[C@H](CCC(=O)O)C(=O)N[C@H](C(=O)N[C@H]2CCCCNC(=O)[C@H](CC(N)=O)NC(=O)[C@@H](CC(=O)O)NC(=O)[C@H](Cc3cnc[nH]3)NC(=O)[C@@H](Cc3ccccc3)NC(=O)[C@H]([C@@H](C)CC)NC(=O)[C@@H](CCCN)NC2=O)[C@@H](C)CC)CS1 [Bacitracin] | 3.13
Oc1ccc([C@H]2COc3cc(O)ccc3C2)cc1 [Equol] | -0.53
Nc1nc(N)nc(-c2cc(Cl)ccc2Cl)n1 [Irsogladine] | -0.31
CCc1cc(C(N)=S)ccn1 [Ethionamide] | 0.59
Cc1c(C(N)=O)cc([N+](=O)[O-])cc1[N+](=O)[O-] [Dinitolmide] | -0.33
CCCNC(C)C(=O)Nc1ccccc1C (stereo not given) [Prilocaine] | 0.48
OC(c1cc(C(F)(F)F)nc2c(C(F)(F)F)cccc12)C1CCCCN1 (stereo not given) [Mefloquine HCl] | -0.01
Cc1cc(CC(C)CC(C)(C)C)n(O)c(=O)c1 (stereo not given) [Piroctone Olamine] | 3.62
CN(C)CC/C=C1/c2ccccc2Sc2ccc(Cl)cc21 [Chlorprothixene] | -1
NCc1ccccc1CC(=O)N[C@@H]1C(=O)N2C(C(=O)O)=C(CSc3nnnn3CC(=O)O)CS[C@H]12 [Ceforanide] | 2.15
CCOC(=O)C1=C(C)NC(C)=C(C(=O)OC)C1c1cccc([N+](=O)[O-])c1 (stereo not given) [Nitrendipine] | -0.06
CN(C)CCCN1c2ccccc2Sc2ccc(Cl)cc21 [Chlorpromazine HCl] | -0.33
